Assay results reported in PubChem BioAssay (EPA / NIEHS).
Active and inactive are the calls of the source. The calls were made as follows: active = hit-call score of the fitted dose curve at least 0.9, where 1 is the maximum; inactive = score below 0.9.

Columns and labels:
Conditions in all cases: mRNA level, 48 h; actives raise or lower the signal
[1] = read-out: ABC Transporter (ABCB11), ABCB11 (gene 8647); test: LTEA_HepaRG_ABCB11: Life Technologies and Expression Analysis (LTEA) Assay for ABC Transporter (ABCB11) using HepaRG (AID 2283463)
Outline: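 HepaRG, 48 h exposure, 8-pt half-log CRC top 100 uM, 0.5% DMSO vehicle, duplicates. Readout: TaqMan qRT-PCR of ABCB11 mRNA, housekeeping-normalized (ACTB/GAPDH/POLR2A). Bidirectional fit vs DMSO baseline.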

[2] = read-out: ABC Transporter (ABCC2), ABCC2 (gene 1244); test: LTEA_HepaRG_ABCC2: Life Technologies and Expression Analysis (LTEA) Assay for ABC Transporter (ABCC2) using HepaRG (AID 2283464)
Outline: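 HepaRG, 48 h post-plating; serum-free induction medium; cpd 8-pt, 100 uM top, half-log, 0.5% DMSO, duplicate, 48 h. Readout: ABCC2 mRNA by qRT-PCR, norm. ACTB/GAPDH/POLR2A. Bidirectional fit vs DMSO baseline.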

[3] = read-out: Broad substrate specificity ATP-binding cassette transporter ABCG2 (Homo sapiens) (UniProt Q9UNQ0); test: LTEA_HepaRG_ABCG2: Life Technologies and Expression Analysis (LTEA) Assay for ABC Transporter (ABCG2) using HepaRG (AID 2283465)
Outline: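 HepaRG, 48 h exposure, 8-pt half-log series from 100 uM, 0.5% DMSO vehicle, duplicates. Readout: ABCG2 transcript by qRT-PCR (Fluidigm array), housekeeping-normalized; bidirectional curve fit relative to DMSO baseline.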

[4] = read-out: Peroxisomal acyl-coenzyme A oxidase 1 (ACOX1) gene, ACOX1 (gene 51); test: LTEA_HepaRG_ACOX1: Life Technologies and Expression Analysis (LTEA) Assay for Peroxisomal acyl-coenzyme A oxidase 1 (ACOX1) gene using HepaRG (AID 2283467)
Outline: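 HepaRG, 48 h chemical exposure, 8-pt half-log series from 100 uM top, 0.5% DMSO vehicle, duplicates. Readout: ACOX1 mRNA by Fluidigm qRT-PCR, housekeeping-normalized; bidirectional fit vs DMSO baseline.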

[5] = read-out: Alkaline Phosphatase, Placental (ALPP) gene, ALPP (gene 250); test: LTEA_HepaRG_ALPP: Life Technologies and Expression Analysis (LTEA) Assay for Alkaline Phosphatase, Placental (ALPP) gene using HepaRG (AID 2283468);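 as to AC50: differentiated human HepaRG liver cells in serum-free induction medium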
Outline: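 HepaRG, 48 h plating then 48 h dosing, serum-free induction medium, 0.5% DMSO. 8 conc, half-log, max 100 uM, duplicates. Endpoint: ALPP transcript by qRT-PCR, housekeeping-normalized; gain or loss fitted vs DMSO.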

[6] = read-out: Bcl-2 (BAD) gene, BAD (gene 572); test: LTEA_HepaRG_BAD: Life Technologies and Expression Analysis (LTEA) Assay for Bcl-2 (BAD) gene using HepaRG (AID 2283469)
Outline: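 HepaRG, 48 h exposure, 8-pt half-log curve from 100 uM in 0.5% DMSO, duplicates. Readout: TaqMan qRT-PCR for BAD mRNA, housekeeping-normalised (ACTB/GAPDH/POLR2A); gain or loss fitted against DMSO baseline.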

[7] = read-out: Bcl-2 (BAX) gene, BAX (gene 581); test: LTEA_HepaRG_BAX: Life Technologies and Expression Analysis (LTEA) Assay for Bcl-2 (BAX) gene using HepaRG (AID 2283470)
Outline: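 Gene expression measured by Fluidigm qRT-PCR with three housekeeping genes for normalisation. HepaRG cells, plated 48 h beforehand, treated 48 h at up to 100 uM (8-point, half-log) in 0.5% DMSO. Bidirectional fitting versus DMSO.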

[8] = read-out: adenosine kinase (ADK) gene, ADK (gene 132); test: LTEA_HepaRG_ADK: Life Technologies and Expression Analysis (LTEA) Assay for adenosine kinase (ADK) gene using HepaRG (AID 2283471)
Outline: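 Following 48 h exposure of HepaRG cells in 0.5% DMSO (top concentration 100 uM, duplicate wells), ADK mRNA induction or suppression was measured by qRT-PCR, normalised to ACTB/GAPDH/POLR2A, and fitted bidirectionally relative to vehicle.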

[9] = read-out: Alpha-fetoprotein (AFP) gene, AFP (gene 174); test: LTEA_HepaRG_AFP: Life Technologies and Expression Analysis (LTEA) Assay for Alpha-fetoprotein (AFP) gene using HepaRG (AID 2283472)
Outline: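 AFP transcript measured by TaqMan qRT-PCR with three housekeeping genes for normalization, after 48 h chemical treatment of HepaRG cells (top 100 uM, half-log steps, 0.5% DMSO). Gain or loss fitted against vehicle.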

BCL2L11 (gene 10018) = test: LTEA_HepaRG_BCL2L11: Life Technologies and Expression Analysis (LTEA) Assay for Bcl-2 (BCL2L11) gene using HepaRG (AID 2283473)
Outline: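 Read-out is BCL2L11 transcript level by qRT-PCR, normalized to three housekeeping genes and fitted bidirectionally against 0.5% DMSO vehicle. HepaRG cells received chemicals for 48 h in serum-free induction medium, 100 uM down in half-log dilutions.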

[10] = read-out: Apoptosis regulator Bcl-2 (Homo sapiens) (UniProt P10415); test: LTEA_HepaRG_BCL2: Life Technologies and Expression Analysis (LTEA) Assay for Bcl-2 gene using HepaRG (AID 2283475)
Outline: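 qRT-PCR of BCL2 transcript, normalized to three housekeeping genes (ACTB, GAPDH, POLR2A), after 48 h chemical exposure of HepaRG cells; concentrations top 100 uM with half-log dilutions, 0.5% DMSO vehicle, duplicates; changes up or down fitted relative to vehicle.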

[11] = read-out: Bcl-2 (BID) gene, BID (gene 637); test: LTEA_HepaRG_BID: Life Technologies and Expression Analysis (LTEA) Assay for Bcl-2 (BID) gene using HepaRG (AID 2283476)
Outline: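 Duplicate 48 h treatments of HepaRG cells in serum-free induction medium spanned 100 uM downward in half-log steps, 0.5% DMSO. Transcript change quantified by qRT-PCR against three housekeeping genes, fitted up or down versus DMSO.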

Caspase-3 (Homo sapiens) = Caspase-3 (Homo sapiens) (UniProt P42574); test: LTEA_HepaRG_CASP3: Life Technologies and Expression Analysis (LTEA) Assay for cysteine-aspartic acid protease (CASP3) using HepaRG (AID 2283477)
Sequence of Caspase-3 (Homo sapiens) (P42574 whole entry, looked up): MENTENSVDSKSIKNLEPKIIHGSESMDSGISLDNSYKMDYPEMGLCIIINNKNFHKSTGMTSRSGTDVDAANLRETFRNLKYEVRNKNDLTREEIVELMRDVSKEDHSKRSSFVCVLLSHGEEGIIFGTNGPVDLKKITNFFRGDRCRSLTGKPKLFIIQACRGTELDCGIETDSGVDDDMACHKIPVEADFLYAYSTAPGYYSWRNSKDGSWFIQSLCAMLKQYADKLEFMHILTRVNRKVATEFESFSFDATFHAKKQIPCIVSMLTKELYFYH
Outline: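 Read-out is CASP3 mRNA level by TaqMan qRT-PCR in human HepaRG cells after 48 h chemical exposure. Eight half-log concentrations topping at 100 uM were tested in 0.5% DMSO; gain or loss was fitted relative to DMSO.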

[12] = read-out: Cytochrome P450 (CYP24A1), CYP24A1 (gene 1591); test: LTEA_HepaRG_CYP24A1: Life Technologies and Expression Analysis (LTEA) Assay for Cytochrome P450 (CYP24A1) using HepaRG (AID 2283478)
Outline: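 HepaRG, 48 h chemical exposure, 8-pt half-log CRC from 100 uM, 0.5% DMSO vehicle, duplicates. Endpoint: CYP24A1 mRNA by Fluidigm TaqMan qRT-PCR, normalized ACTB/GAPDH/POLR2A; gain/loss fit vs DMSO.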

[13] = read-out: Cytochrome P450 (CYP1A2), CYP1A2 (gene 1544); test: LTEA_HepaRG_CYP1A2: Life Technologies and Expression Analysis (LTEA) Assay for Cytochrome P450 (CYP1A2) using HepaRG (AID 2283479)
Outline: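 CYP1A2 transcript induction or loss, quantified by Fluidigm qRT-PCR against three housekeeping genes, was fitted bidirectionally against 0.5% DMSO controls. Human HepaRG cells received eight half-log concentrations from 100 uM over 48 h.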

[14] = read-out: cysteine-aspartic acid protease (CASP8), CASP8 (gene 841); test: LTEA_HepaRG_CASP8: Life Technologies and Expression Analysis (LTEA) Assay for cysteine-aspartic acid protease (CASP8) using HepaRG (AID 2283480)
Outline: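 qRT-PCR readout of CASP8 mRNA, normalized to three housekeeping genes, after 48 h chemical exposure of HepaRG cells; 8-point half-log series, top 100 uM, 0.5% DMSO vehicle. Bidirectional curve fitting against DMSO baseline.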

[15] = read-out: Cytochrome P450 (CYP2B6), CYP2B6 (gene 1555); test: LTEA_HepaRG_CYP2B6: Life Technologies and Expression Analysis (LTEA) Assay for Cytochrome P450 (CYP2B6) using HepaRG (AID 2283481)
Outline: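 HepaRG cells plated 48 h, switched to serum-free induction medium, then dosed 48 h (8 points, half-log from 100 uM, 0.5% DMSO). RNA isolated; CYP2B6 expression measured by qRT-PCR; gain or loss fitted relative to DMSO.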

[16] = read-out: Cytochrome P450 2C19 (Homo sapiens) (UniProt P33261); test: LTEA_HepaRG_CYP2C19: Life Technologies and Expression Analysis (LTEA) Assay for CYP2C19 using HepaRG (AID 2283482)
Outline: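 Transcript levels of CYP2C19 were quantified by qRT-PCR after HepaRG cells were treated for 48 hours with test chemicals up to 100 uM (eight half-log concentrations, 0.5% DMSO vehicle). Gain or loss of signal was fitted relative to DMSO.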

[17] = read-out: Apolipoprotein A-V (APOA5) gene, APOA5 (gene 116519); test: LTEA_HepaRG_APOA5: Life Technologies and Expression Analysis (LTEA) Assay for Apolipoprotein A-V (APOA5) gene using HepaRG (AID 2283474)
Outline: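 Readout is APOA5 transcript level by qRT-PCR on Fluidigm dynamic arrays, normalized to three housekeeping genes. HepaRG cultures received chemicals for 48 h at up to 100 uM (half-log steps, 0.5% DMSO), with gain or loss scored relative to DMSO.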

[18] = read-out: ATP-citrate lyase (ACLY), ACLY (gene 47); test: LTEA_HepaRG_ACLY: Life Technologies and Expression Analysis (LTEA) Assay for ATP-citrate lyase (ACLY) using HepaRG (AID 2283466)
Outline: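 qRT-PCR readout of ACLY transcript after 48 h chemical treatment of HepaRG cells; expression normalized to three housekeeping genes. Eight-point half-log series, highest 100 uM, 0.5% DMSO vehicle. Gain or loss fitted against DMSO baseline.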

Sequence of Apoptosis regulator Bcl-2 (Homo sapiens) (P10415 whole entry, looked up): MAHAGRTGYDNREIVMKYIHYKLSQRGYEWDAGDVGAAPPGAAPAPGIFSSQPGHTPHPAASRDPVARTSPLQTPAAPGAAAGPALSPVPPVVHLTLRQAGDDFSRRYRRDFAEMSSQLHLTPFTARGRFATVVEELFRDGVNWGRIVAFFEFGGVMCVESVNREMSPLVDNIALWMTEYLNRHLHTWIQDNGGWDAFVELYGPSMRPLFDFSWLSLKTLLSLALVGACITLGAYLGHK
Sequence of Broad substrate specificity ATP-binding cassette transporter ABCG2 (Homo sapiens) (Q9UNQ0 whole entry, looked up): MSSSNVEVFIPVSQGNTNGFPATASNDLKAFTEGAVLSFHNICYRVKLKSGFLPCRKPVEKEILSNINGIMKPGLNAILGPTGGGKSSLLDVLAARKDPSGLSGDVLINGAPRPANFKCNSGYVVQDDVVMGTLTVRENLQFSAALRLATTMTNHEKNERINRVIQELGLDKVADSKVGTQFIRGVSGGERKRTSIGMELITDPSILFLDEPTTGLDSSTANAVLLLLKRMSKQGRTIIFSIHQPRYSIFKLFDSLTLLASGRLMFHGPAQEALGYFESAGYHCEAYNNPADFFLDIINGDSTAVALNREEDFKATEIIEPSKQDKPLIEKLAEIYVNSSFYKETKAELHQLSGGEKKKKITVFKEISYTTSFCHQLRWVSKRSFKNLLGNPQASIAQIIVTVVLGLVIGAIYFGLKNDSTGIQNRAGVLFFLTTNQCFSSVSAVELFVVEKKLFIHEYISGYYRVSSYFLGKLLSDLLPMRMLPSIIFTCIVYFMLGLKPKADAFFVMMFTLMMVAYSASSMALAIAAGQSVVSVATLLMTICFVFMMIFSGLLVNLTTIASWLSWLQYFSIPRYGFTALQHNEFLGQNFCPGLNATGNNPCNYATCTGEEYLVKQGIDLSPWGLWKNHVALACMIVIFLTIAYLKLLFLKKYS
Sequence of Cytochrome P450 2C19 (Homo sapiens) (P33261 whole entry, looked up): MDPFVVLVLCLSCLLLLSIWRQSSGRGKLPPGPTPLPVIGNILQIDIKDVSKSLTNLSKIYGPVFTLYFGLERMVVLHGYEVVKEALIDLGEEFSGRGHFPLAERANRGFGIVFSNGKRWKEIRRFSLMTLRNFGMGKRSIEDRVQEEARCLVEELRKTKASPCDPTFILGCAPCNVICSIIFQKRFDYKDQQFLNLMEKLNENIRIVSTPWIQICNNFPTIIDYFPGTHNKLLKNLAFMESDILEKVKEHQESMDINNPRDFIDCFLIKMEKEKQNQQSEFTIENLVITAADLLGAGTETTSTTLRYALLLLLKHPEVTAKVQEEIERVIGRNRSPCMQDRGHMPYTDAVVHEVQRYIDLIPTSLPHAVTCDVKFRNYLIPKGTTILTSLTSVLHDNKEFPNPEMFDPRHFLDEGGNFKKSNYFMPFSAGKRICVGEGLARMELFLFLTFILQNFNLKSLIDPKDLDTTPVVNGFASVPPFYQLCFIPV

Structure (SMILES): CCOc1cc(Oc2ccc(C(F)(F)F)cc2Cl)ccc1[N+](=O)[O-]
- AC50 [1]: 19.1 µM (active)
- outcome [2]: inactive
- AC50 [3]: 9.39 µM (active)
- AC50 [4]: 50 µM (active)
- AC50 [5]: 40.3 µM (active)
- outcome [6]: inactive
- outcome [7]: inactive
- outcome [8]: inactive
- AC50 [9]: 39.1 µM (active)
- outcome (BCL2L11 (gene 10018)): inactive
- AC50 [10]: 33.5 µM (active)
- outcome [11]: inactive
- outcome (Caspase-3 (Homo sapiens)): inactive
- outcome [12]: inactive
- AC50 [13]: 5.27 µM (active)
- outcome [14]: inactive
- AC50 [15]: 34.4 µM (active)
- AC50 [16]: 69.3 µM (active)

Structure (SMILES): Cc1ccc(-c2c(Cl)nc(C#N)n2S(=O)(=O)N(C)C)cc1
- AC50 [1]: 36.4 µM (active)
- AC50 [2]: 4.39 µM (active)
- outcome [3]: inactive
- AC50 [4]: 4.39 µM (active)
- AC50 [5]: 50 µM (active)
- AC50 [6]: 68.3 µM (active)
- outcome [7]: inactive
- AC50 [8]: 50 µM (active)
- AC50 [9]: 3.99 µM (active)
- outcome (BCL2L11 (gene 10018)): inactive
- AC50 [17]: 74.2 µM (active)
- AC50 [10]: 87.4 µM (active)
- outcome [11]: inactive
- outcome (Caspase-3 (Homo sapiens)): inactive
- AC50 [12]: 0.01 µM (active)
- outcome [13]: inactive
- AC50 [15]: 5 µM (active)
- AC50 [16]: 5.98 µM (active)

Structure (SMILES): CON(C)C(=O)Nc1ccc(Cl)c(Cl)c1
- AC50 [1]: 43.1 µM (active)
- AC50 [2]: 85 µM (active)
- AC50 [3]: 78.2 µM (active)
- outcome [18]: inactive
- outcome [4]: inactive
- AC50 [5]: 42 µM (active)
- outcome [6]: inactive
- outcome [7]: inactive
- outcome [8]: inactive
- AC50 [9]: 74.2 µM (active)
- outcome (BCL2L11 (gene 10018)): inactive
- outcome [10]: inactive
- outcome [11]: inactive
- outcome (Caspase-3 (Homo sapiens)): inactive
- outcome [12]: inactive
- AC50 [13]: 29.8 µM (active)
- outcome [14]: inactive
- AC50 [15]: 24 µM (active)
- AC50 [16]: 65.1 µM (active)

Structure (SMILES): Cc1cc(Cl)ccc1OCC(=O)O
- AC50 [1]: 50 µM (active)
- outcome [2]: inactive
- outcome [3]: inactive
- AC50 [4]: 34.3 µM (active)
- outcome [5]: inactive
- outcome [6]: inactive
- outcome [7]: inactive
- outcome [8]: inactive
- outcome [9]: inactive
- outcome (BCL2L11 (gene 10018)): inactive
- outcome [10]: inactive
- outcome [11]: inactive
- outcome (Caspase-3 (Homo sapiens)): inactive
- outcome [12]: inactive
- AC50 [13]: 50 µM (active)
- AC50 [15]: 25.5 µM (active)
- AC50 [16]: 24.3 µM (active)

Structure (SMILES): CNC(=O)ON=CC(C)(C)SC
- outcome [1]: inactive
- outcome [2]: inactive
- outcome [3]: inactive
- outcome [18]: inactive
- outcome [4]: inactive
- outcome [5]: inactive
- outcome [6]: inactive
- outcome [7]: inactive
- outcome [8]: inactive
- outcome [9]: inactive
- outcome [17]: inactive
- outcome [10]: inactive
- outcome [11]: inactive
- outcome (Caspase-3 (Homo sapiens)): inactive
- outcome [12]: inactive
- outcome [13]: inactive
- AC50 [15]: 50 µM (active)
- outcome [16]: inactive

Structure (SMILES): CCCCC(CC)COC(=O)c1ccccc1C(=O)OCC(CC)CCCC (configuration not stated)
- outcome [1]: inactive
- outcome [2]: inactive
- outcome [3]: inactive
- outcome [4]: inactive
- outcome [5]: inactive
- outcome [6]: inactive
- outcome [7]: inactive
- outcome [8]: inactive
- outcome [9]: inactive
- outcome (BCL2L11 (gene 10018)): inactive
- outcome [10]: inactive
- outcome [11]: inactive
- outcome (Caspase-3 (Homo sapiens)): inactive
- outcome [12]: inactive
- AC50 [13]: 50 µM (active)
- AC50 [15]: 19 µM (active)
- outcome [16]: inactive
